The results in this text go back to PubChem BioAssay (NCATS).

Inconclusive results are not listed. Active and inactive are the calls of the source. Unless noted, calls follow the shape of the dose curve; as a rule, active = well fitted curve in the direction sought with a large enough effect; inconclusive = small, poorly fitted or top-dose-only effect, or another doubt; inactive = no such curve, though single readings can be large; an effect the other way counts as inactive or inconclusive.

The target in test [1] is Lysosomal acid glucosylceramidase (Homo sapiens) (UniProt P04062). The experiment in a line: Glucocerebrosidase-p2 (AID 348; in the data active = potency below about 10 µM; also: potency is read from the fitted curve at half-maximal effect). The conditions noted are these: purified GBA, blue fluorogenic substrate, 40 min. In short, it runs like this:
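Normal human glucocerebrosidase (0.2 nM) with blue fluorogenic substrate (80 uM final) in citrate/phosphate pH 5.9 with 10mM sodium taurocholate, 0.01% tween-20; 40 min RT, NaOH/glycine stop; fluorescence Ex 365/Em 440; AC50 from a titration from 0.6 nM upwards.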

Test [2] is described as follows: AP1 Signaling Pathway (AID 357; active = well fitted curve in either direction with a large enough effect, not every such curve was filed as active; also: % is scaled to controls: 0 for no effect and ±100 for the full control effect). The conditions noted are these: ME-180 AP-1-bla reporter, EGF-induced, beta-lactamase ratio, 5 h; at 7.69 µM (top of the series) unless noted. In short, it runs like this: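 In this screen, ME-180 cells in Opti-MEM with 0.5% dialyzed FBS received EC50 EGF and compound titrations for 5 h. AP-1 reporter beta-lactamase was detected via CCF4 ratio, giving AC50 for positive and negative modulators.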

For test [3], the target named is Cytochrome P450 1A2 (Homo sapiens) (UniProt P05177). The experiment in a line: p450-cyp1a2 (AID 410; calls by dose curve; also: potency is read from the fitted curve at half-maximal effect). As to conditions: recombinant CYP1A2, luciferin-ME demethylation, luminescence; series mostly up to 57 µM. In short, it runs like this: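 20nM CYP1A2, 100uM Luciferin-ME (=Km), 100mM KPO4; cpd 10 min RT; +NADPH regen, 60 min RT; stop/detect 20 min; luminescence. Normalized to furafylline 57 uM = full inhibition.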
Chain of Cytochrome P450 1A2 (Homo sapiens) (P05177 whole entry, looked up): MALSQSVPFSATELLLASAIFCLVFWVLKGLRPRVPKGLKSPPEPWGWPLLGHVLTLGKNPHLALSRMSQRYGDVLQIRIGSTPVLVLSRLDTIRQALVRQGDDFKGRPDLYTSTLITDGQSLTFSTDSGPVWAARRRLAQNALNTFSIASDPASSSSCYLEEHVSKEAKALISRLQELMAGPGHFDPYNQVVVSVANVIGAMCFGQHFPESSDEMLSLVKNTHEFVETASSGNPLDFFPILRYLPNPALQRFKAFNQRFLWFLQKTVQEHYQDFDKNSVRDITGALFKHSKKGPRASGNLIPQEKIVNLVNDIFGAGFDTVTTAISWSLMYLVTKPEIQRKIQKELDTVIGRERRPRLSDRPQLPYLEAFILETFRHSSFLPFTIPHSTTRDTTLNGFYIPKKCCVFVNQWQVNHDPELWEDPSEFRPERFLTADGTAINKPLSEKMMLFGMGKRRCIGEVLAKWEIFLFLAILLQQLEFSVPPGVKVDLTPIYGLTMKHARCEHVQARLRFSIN

In test [4] the target is Glucocorticoid receptor (Homo sapiens) (UniProt P04150). The experiment in a line: GR-GFP Redistribution (AID 450;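 active = compounds whose dose series gives a full or clear partial fitted curve of increased nuclear translocation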; also: potency is read from the fitted curve at half-maximal effect). The conditions noted are these: U2OS GR-GFP nuclear translocation, laser cytometry, 2 h.
Chain of Glucocorticoid receptor (Homo sapiens) (P04150 whole entry, looked up, the tested form may be a part): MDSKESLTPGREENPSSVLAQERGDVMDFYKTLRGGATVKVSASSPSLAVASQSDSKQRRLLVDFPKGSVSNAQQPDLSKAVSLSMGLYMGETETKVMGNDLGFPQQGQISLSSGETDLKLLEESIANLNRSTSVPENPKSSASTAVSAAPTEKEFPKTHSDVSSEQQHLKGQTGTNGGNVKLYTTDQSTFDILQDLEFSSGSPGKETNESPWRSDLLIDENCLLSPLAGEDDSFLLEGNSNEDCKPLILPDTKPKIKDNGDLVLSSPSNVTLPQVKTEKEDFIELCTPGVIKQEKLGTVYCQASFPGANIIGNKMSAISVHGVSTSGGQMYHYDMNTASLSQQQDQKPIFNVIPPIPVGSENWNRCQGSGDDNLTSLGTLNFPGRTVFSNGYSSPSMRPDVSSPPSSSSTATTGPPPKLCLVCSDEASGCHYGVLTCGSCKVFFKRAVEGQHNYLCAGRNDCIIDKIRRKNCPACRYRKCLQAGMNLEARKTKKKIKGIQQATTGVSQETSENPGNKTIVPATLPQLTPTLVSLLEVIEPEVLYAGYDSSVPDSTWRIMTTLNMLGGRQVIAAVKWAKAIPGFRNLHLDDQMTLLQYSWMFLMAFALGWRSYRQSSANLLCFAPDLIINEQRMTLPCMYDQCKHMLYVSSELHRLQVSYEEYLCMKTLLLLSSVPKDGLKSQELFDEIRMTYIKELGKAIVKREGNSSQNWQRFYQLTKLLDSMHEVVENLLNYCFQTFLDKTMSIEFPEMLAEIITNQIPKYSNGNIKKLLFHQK
Test [5] has as its target Mitogen-activated protein kinase 10 (Mus musculus) (UniProt Q61831). Put plainly: JNK3 AlphaScreen Assay (AID 530; active = well fitted curve in either direction with a large enough effect, not every such curve was filed as active;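 also: kinase came from lysate of stimulated human HepG2 cells; signal reports phosphorylation of biotinylated GST-cJun 1-79 at Ser73 with 10 µM ATP; % is scaled to controls: 0 for no effect and ±100 for the full control effect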). The conditions noted are these: JNK3 lysate, c-Jun phosphorylation; series mostly up to 57.1 µM. In short, it runs like this:
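HepG2 lysate (IL-1b/TNFa pre-activated) + biotin-GST-cJun 1-79 + anti-pSer73 cJun; cpd titration, 15 min RT; ATP 10 uM start; Tris pH 7.6, MgCl2, DTT, vanadate; beads in EDTA buffer; AlphaScreen.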

Test [6] addresses 3',5'-cyclic-AMP phosphodiesterase 4B (Homo sapiens) (UniProt Q07343). Put plainly: qHTS Assay for Inhibitors of PDE-IV (AID 607; active = well fitted activation curve with a large enough effect in the main read-out, with a control signal flat, not every such curve was filed as active; also: % of control where 0% means no effect). The conditions noted are these: HEK293 ACTOne CNG channel cells, membrane potential fluorescence; series mostly up to 22.9 µM. In short, it runs like this: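 The readout is membrane depolarisation from a cAMP-sensing CNG channel, detected with a potential dye at ex 535/em 590. Cells were HEK293-derived (endogenous PDE-IV) at 1000 cells/well, titrated up to 22.9 uM final.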

Test [7] deals with Dual specificity protein kinase CLK4 (Homo sapiens) (UniProt Q9HAZ1). Put plainly: qHTS Assay for Inhibitors of CDC-like Kinase 4 (Kinase-Glo Assay) (AID 1770). Also: % is scaled to controls: 0 for no effect and ±100 for the full control effect; nearly all actives have a fitted effect of over 65% in size. The conditions noted are these: recombinant Clk4, Kinase-Glo ATP depletion luminescence; series mostly up to 66.7 µM. Put shortly:
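Readout: Kinase-Glo luminescence from ATP left after a 4.5 h room-temperature reaction of 25 nM Clk4 with 100 uM RS peptide and 1 uM ATP (final). Buffer: 25 mM Tris pH 7.5, 10 mM MgCl2.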
For orientation: qHTS replaces the single test concentration by a dilution series.

Test [8] shares this target. Put plainly: qHTS Assay for Inhibitors of CDC-like Kinase 4 (ADP-Glo Assay) (AID 1771). Also: % is scaled to controls: 0 for no effect and ±100 for the full control effect; nearly all actives have a fitted effect of over 70% in size. The conditions noted are these: recombinant CLK4, ADP-Glo luminescence; series mostly up to 80 µM. In short, it runs like this:
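25 nM Clk4, 100 uM RS peptide, 1 uM ATP (final); 2 mM MgCl2, 0.5 mM EGTA, 2.5 mM DTT, 0.01% Triton X-100; 1 hr RT. ADP-Glo readout: ATP depletion 45 min, conversion/luciferase 30 min, luminescence.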

The target is the same in test [9]. Put plainly: qHTS Assay for Inhibitors of CDC-like Kinase 4 (ADP-FP Assay) (AID 1795).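 Also: recombinant human CLK4 phosphorylating RS repeat peptide at 1 µM ATP; % is scaled to controls: 0 for no effect and ±100 for the full control effect; nearly all actives have a fitted effect of over 60% in size.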 The conditions noted are these: Transcreener ADP fluorescence polarization; series mostly up to 50 µM. In short, it runs like this: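 FP readout: Orange Transcreener ADP2 tracer (4 nM) plus ADP antibody, read after 30 min at room temperature. Kinase step: 6.25 nM Clk4, 100 uM RS peptide, 1 uM ATP, pH 7.5, 1 h.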

Test [10] addresses Ubiquitin carboxyl-terminal hydrolase 1 (Homo sapiens) (UniProt O94782). Put plainly: Inhibitors of USP1/UAF1: Pilot qHTS (AID 504865).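 Also: rhodamine fluorescence freed from ubiquitin-rhodamine substrate followed over time; top concentration of the series differs between compounds; % is scaled to controls: 0 for no effect and ±100 for the full control effect; nearly all actives have a fitted effect of over 35% in size.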 The conditions noted are these: purified USP1/UAF1, Ub-rhodamine cleavage fluorescence; series mostly up to 54.9 µM. Put shortly:
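1nM USP1/UAF1 + cpd, 15 min RT; start w/ Ub-Rho 150nM final; kinetic FL 480/540 nm, 6 reads q60 s. Buffer 50mM HEPES pH 7.8, 0.5mM EDTA, 1mM TCEP, 0.01% Tween-20, 0.1 mg/ml BSA.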

Test [11] can be described thus: Primary qHTS for small molecule stabilizers of the endoplasmic reticulum resident proteome: Secreted ER Calcium Modulated Protein (SERCaMP) assay (AID 1508630). Also: % is scaled to controls: 0 for no effect and ±100 for the full control effect. As to conditions: SH-SY5Y GLuc-SERCaMP (Gaussia luciferase released on ER calcium loss) secretion, thapsigargin, luminescence; series mostly up to 38.4 µM. In short, it runs like this:
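The SH-SY5Y reporter protocol was run at 3 concentrations up to 38.3 uM (primary) or 11 concentrations (follow-up): 16 h compound, 100 nM thapsigargin for 4 h, then extracellular luciferase luminescence.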

The nature of test [12]: NFAT Signaling Pathway (AID 444; active = well fitted curve in either direction with a large enough effect, not every such curve was filed as active;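 also: carbachol stimulus at about its EC50 of 1 µM final; % is scaled to controls: 0 for no effect and ±100 for the full control effect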). The conditions noted are these: Jurkat NFAT-bla M1, carbachol, beta-lactamase ratio, 5 h; at 7.69 µM (top of the series) unless noted. Put shortly:
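Jurkat cells with NFAT-driven β-lactamase reporter and co-expressed M1 receptor, stimulated with carbachol (final 1 uM, ~EC50), compound titration, 5 h at 37 °C. CCF4 loaded 1 h at RT; 460/530 nm ratio gave %activity and AC50.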

Test [13] in a line: Stat Signaling Pathway (AID 446; active = well fitted curve in either direction with a large enough effect, not every such curve was filed as active). The conditions noted are these: ME-180 (cervical carcinoma) SIE beta-lactamase reporter, IL-6 stimulated, 5 h; at 7.69 µM (top of the series) unless noted. In short, it runs like this:
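Emission at 460 and 530 nm (excitation 405 nm) reports SIE-controlled beta-lactamase in ME-180 cells. Cells received compound with 40 pM IL-6 for 5 hrs at 37 C; data scaled between 300 pM IL-6 and 125 nM JAK-inhibitor controls.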

Test [14] deals with Glucocorticoid receptor (Homo sapiens) (UniProt P04150). The experiment in a line: GR-EFC Redistribution (AID 451; calls by dose curve; also: potency is read from the fitted curve at half-maximal effect). The conditions noted are these: CHO-K1 GR-EFC translocation, beta-gal luminescence, 2 h. Put shortly:
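CHO-K1 cells expressing nuclear EA and GR-ED fragments of b-gal; compounds titrated up to 46 uM final, 2 h at 37 C. GR nuclear translocation read as complemented b-gal luminescence after 1 h RT detection.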

Test [15] concerns the target Cytochrome P450 3A4 (Homo sapiens) (UniProt P08684). The experiment in a line: qHTS Assay for Inhibitors and Substrates of Cytochrome P450 3A4 (AID 884). Also: potency is read from the fitted curve at half-maximal effect; nearly all actives have a fitted effect of over 50% in size. As to conditions: recombinant CYP3A4, Luciferin-PPXE luminescence; series mostly up to 57.1 µM. In short, it runs like this:
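Luminescent readout of luciferin produced by CYP3A4 (20 nM) dealkylation of Luciferin-PPXE, 25 uM (its KM). NADPH-driven reaction ran 60 min at RT after 10 min compound preincubation; data scaled to 57 uM ketoconazole as 100% inhibition.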

Test [16] shares this target. Put plainly: qHTS Assay for Activators of Cytochrome P450 3A4 (AID 885). Also: nearly all actives have a fitted effect of over 65% in size. The conditions noted are these: recombinant CYP3A4, Luciferin-PPXE luminescence, 60 min; series mostly up to 57.1 µM. In short, it runs like this: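 Activators are scored by enhanced luminescence from CYP3A4 conversion of luciferin-PPXE (25uM, equal to KM) to luciferin, after 60 min at RT with an NADPH-regenerating system.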

The target in test [17] is Cytochrome P450 2D6 (Homo sapiens) (UniProt P10635). Put plainly: qHTS Assay for Inhibitors and Substrates of Cytochrome P450 2D6 (AID 891). Also: potency is read from the fitted curve at half-maximal effect; nearly all actives have a fitted effect of over 60% in size. The conditions noted are these: recombinant CYP2D6, luciferin-ME EGE luminescence; series mostly up to 57.1 µM. Put shortly: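 Luminescent read-out of luciferin formed by 5 nM human CYP2D6 demethylating 30 uM Luciferin-ME EGE (Km level) over 60 min at room temperature after NADPH regeneration addition. Data normalized to full inhibition by 1.43 uM quinidine.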
Chain of Cytochrome P450 2D6 (Homo sapiens) (P10635 whole entry, looked up): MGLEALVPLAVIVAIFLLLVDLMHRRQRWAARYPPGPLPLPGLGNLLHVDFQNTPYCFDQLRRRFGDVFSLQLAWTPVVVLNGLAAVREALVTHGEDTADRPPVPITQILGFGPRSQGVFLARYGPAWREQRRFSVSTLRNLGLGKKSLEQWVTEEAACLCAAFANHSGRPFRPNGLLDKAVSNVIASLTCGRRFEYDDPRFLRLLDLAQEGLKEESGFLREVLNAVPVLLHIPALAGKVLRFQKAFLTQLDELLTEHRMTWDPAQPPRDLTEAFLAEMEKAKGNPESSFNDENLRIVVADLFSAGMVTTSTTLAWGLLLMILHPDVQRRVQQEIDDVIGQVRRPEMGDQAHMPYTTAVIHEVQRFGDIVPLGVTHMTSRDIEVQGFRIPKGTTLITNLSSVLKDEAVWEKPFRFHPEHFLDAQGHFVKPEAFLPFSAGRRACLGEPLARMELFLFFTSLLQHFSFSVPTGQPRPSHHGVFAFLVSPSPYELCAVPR

The nature of test [18]: Confirmation and Secondary Assay for Modulators of Hemoglobin Beta Chain Splicing at IVS2 654 locus (AID 910).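 Also: HeLa cells stably carrying EGFP split by mutant beta-globin IVS2-654 intron; % of control where 0% means no effect.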 The conditions noted are these: HeLa EGFP-654 splicing reporter, GFP fluorescence, 48 h; series mostly up to 38.3 µM. Put shortly: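 HeLa cells stably expressing EGFP interrupted by β-globin IVS2-654 intron, seeded overnight in Opti-MEM/2% FCS, then treated 2 days at 37 °C. Restored splicing read as total peak GFP intensity per well by laser scanning cytometry (488 nm excitation, 500–520 nm emission); 500 nM antisense PNA as control.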

Test [19] is described as follows: Confirmation and Secondary Assay for Modulators of Hemoglobin Beta Chain Splicing at IVS2 705 locus (AID 930).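 Also: HeLa cells stably expressing the EGFP-705 splicing reporter; GFP fluorescence per well restored by corrected splicing of the IVS2-705 intron in EGFP; % of control where 0% means no effect.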 As to conditions: HeLa EGFP-705 splicing reporter, GFP fluorescence, 48 h; series mostly up to 38.3 µM. Put shortly: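 HeLa IVS2-705 EGFP reporter cells, 500/well, compound 2 d at 37C; correct splicing yields fluorescent EGFP. Control: 500 nM antisense PNA. Read-out: total peak GFP intensity.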

A short description of test [20]: qHTS Assay for Lipid Storage Modulators (AID 1519; calls by dose curve). The conditions noted are these: Drosophila S3 cells, BODIPY lipid droplet/cell ratio, laser cytometry, cells loaded with oleic acid; for activity change, negative = inhibition: at 57.5 µM (top of the series). In short, it runs like this: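 Cells seeded at 5,000 per well were treated with compounds over a concentration series and loaded with oleic acid (400 uM, as added). Lipid droplet fluorescence (488 nm excitation, 500-530 nm channel) was read by laser-scanning cytometry and normalized to 20 uM Triacsin C.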

Where [21] appears, read: measured here: cell count channel max response.
Where [22] appears, read: measured here: lipid channel max response.

Chain of Cytochrome P450 3A4 (Homo sapiens) (P08684 whole entry, looked up): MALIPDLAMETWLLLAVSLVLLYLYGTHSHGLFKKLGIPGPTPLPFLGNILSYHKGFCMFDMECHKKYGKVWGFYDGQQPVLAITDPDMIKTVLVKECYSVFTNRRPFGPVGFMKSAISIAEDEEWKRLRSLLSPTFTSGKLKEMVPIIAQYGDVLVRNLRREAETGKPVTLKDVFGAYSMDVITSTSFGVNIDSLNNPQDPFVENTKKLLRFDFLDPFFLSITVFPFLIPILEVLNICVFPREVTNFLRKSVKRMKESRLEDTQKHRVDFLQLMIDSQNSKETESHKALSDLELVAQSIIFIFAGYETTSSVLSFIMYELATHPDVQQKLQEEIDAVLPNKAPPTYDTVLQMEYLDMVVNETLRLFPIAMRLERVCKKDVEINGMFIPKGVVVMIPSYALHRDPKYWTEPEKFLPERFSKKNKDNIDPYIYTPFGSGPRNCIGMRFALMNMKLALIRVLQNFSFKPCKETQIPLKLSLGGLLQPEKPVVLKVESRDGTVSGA
Chain of Lysosomal acid glucosylceramidase (Homo sapiens) (P04062 whole entry, looked up): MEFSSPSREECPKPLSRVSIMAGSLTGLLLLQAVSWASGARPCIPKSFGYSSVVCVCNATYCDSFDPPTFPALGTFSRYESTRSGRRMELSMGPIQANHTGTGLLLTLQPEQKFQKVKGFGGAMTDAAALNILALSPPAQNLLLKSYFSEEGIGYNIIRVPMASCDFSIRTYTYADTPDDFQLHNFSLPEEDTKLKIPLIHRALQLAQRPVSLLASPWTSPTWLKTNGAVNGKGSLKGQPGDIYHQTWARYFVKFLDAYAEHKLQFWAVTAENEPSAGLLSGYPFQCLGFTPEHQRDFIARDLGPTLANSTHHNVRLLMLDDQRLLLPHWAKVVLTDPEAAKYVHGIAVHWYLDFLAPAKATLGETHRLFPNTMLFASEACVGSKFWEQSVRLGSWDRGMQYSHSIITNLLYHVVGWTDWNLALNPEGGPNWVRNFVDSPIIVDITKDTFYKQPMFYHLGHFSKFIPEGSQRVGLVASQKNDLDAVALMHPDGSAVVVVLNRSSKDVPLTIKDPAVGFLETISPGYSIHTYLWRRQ
Chain of Dual specificity protein kinase CLK4 (Homo sapiens) (Q9HAZ1 whole entry, looked up): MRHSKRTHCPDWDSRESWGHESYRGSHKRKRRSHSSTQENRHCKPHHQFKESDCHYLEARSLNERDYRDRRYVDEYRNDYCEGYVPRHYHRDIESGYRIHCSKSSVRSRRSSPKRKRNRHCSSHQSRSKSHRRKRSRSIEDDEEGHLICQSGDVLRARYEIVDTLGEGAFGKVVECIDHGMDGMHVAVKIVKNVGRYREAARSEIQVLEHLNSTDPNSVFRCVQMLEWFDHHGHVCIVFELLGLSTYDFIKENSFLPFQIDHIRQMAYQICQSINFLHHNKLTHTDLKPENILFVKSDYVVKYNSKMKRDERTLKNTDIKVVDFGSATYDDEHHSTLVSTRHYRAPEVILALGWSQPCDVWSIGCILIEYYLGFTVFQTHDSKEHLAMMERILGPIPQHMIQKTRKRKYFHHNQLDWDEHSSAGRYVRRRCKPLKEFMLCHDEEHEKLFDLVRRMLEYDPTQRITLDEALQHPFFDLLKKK
Chain of 3',5'-cyclic-AMP phosphodiesterase 4B (Homo sapiens) (Q07343 whole entry, looked up): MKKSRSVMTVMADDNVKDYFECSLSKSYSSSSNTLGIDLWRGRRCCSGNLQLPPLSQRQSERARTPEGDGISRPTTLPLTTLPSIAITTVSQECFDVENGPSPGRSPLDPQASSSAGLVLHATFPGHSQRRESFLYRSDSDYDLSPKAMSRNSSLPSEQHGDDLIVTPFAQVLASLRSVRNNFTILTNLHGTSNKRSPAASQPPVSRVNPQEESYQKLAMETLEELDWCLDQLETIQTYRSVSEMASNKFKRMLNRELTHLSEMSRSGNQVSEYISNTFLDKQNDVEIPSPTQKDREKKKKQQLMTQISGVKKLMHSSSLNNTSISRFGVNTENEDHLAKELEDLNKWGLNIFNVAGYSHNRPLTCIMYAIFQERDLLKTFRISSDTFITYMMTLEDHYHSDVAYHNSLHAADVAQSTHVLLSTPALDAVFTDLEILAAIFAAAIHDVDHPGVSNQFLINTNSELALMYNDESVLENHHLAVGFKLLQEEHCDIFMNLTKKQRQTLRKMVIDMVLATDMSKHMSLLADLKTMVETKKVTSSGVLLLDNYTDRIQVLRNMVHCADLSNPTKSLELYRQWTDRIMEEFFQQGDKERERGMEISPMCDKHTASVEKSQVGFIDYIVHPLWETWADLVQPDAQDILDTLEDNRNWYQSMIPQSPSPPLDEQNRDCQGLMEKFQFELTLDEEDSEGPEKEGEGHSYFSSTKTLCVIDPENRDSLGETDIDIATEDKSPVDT
Chain of Ubiquitin carboxyl-terminal hydrolase 1 (Homo sapiens) (O94782 whole entry, looked up): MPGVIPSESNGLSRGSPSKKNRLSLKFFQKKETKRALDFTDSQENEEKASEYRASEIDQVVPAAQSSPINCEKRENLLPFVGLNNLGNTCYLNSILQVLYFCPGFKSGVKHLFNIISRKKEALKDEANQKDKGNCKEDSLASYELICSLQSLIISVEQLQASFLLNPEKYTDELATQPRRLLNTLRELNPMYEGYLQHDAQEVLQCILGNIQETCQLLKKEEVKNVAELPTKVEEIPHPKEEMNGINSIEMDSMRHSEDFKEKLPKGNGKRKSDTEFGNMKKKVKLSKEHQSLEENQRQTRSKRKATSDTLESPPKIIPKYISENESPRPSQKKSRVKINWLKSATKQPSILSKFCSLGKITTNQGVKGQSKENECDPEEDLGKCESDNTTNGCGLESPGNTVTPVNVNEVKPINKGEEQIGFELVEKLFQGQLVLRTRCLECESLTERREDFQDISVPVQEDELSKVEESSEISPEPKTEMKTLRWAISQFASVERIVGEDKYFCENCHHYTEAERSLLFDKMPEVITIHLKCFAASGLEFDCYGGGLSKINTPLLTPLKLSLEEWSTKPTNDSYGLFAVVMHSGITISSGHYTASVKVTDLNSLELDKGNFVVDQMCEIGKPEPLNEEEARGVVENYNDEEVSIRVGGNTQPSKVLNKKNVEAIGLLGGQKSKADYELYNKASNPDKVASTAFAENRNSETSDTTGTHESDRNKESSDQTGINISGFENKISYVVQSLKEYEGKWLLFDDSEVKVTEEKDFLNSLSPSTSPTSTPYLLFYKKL

On to `CN(C)c1ncc2nc(-c3ccc(F)cc3)c(=O)n(C[C@H]3CCCO3)c2n1`, for which the Potency was > 11.4 µM (inactive) in test [1], 2.51 µM (active) in test [3] and > 9.22 µM (inactive) in [4]. Further, the activity change, negative = inhibition in test [2] was 26.6% (inactive). Moreover, the result in [5] was inactive. The Potency entry in test [6], in [7], in test [8], in [9], in test [10] and in test [11] was “inactive” in each case.

As for `Clc1ccccc1-c1nccc(-n2ccnc2)n1`, the Potency is > 11.4 µM (inactive) in test [1]; > 46 µM (inactive) in test [4]; > 46 µM (inactive) in test [14]; 1.26 µM (active) in test [15]; 7.94 µM (active) in test [17]. Moreover, the values for the activity change, negative = inhibition in test [2], in [12] and in test [20] were -12.3% (inactive), -0.584% (inactive) and 8.95% (inactive), respectively. Moreover, the activity, negative = inhibition in test [13] is 0.405% (inactive). Further, the compound was classed as inactive in test [5], in [18] and in test [19]. For the same compound, the Potency entry in [16] and in test [11] was “inactive” each time. In addition, the values for the max response in test [20] (setting [21]) and in test [20] (setting [22]) were 4.29% and 13%, respectively.

On to `CS(=O)(=O)N1CCC[C@@]2(CCN(Cc3nccs3)C2)C1`, for which the results for the Potency in test [1] and in test [14] were > 11.4 µM (inactive) and > 46 µM (inactive), respectively. Moreover, the activity change, negative = inhibition in [2] is -5.88% (inactive); in test [12], 5.31% (inactive); in [20], 7.12% (inactive). In addition, in test [13], the activity, negative = inhibition was 4.77% (inactive). Further, the call in [5] was inactive. Also, the Potency result in test [6], in test [16] and in [11] was “inactive” each time. Besides, the values for the max response in test [20] (setting [21]) and in [20] (setting [22]) were 9.38% and 20.5%, respectively.
